Measurements published in PubChem BioAssay (EPA / NIEHS).
Results filed as inconclusive are left out. Active and inactive are the calls of the source. The calls were made as follows: active = hit-call score of the fitted dose curve at least 0.9, where 1 is the maximum; inconclusive = response in the unintended direction; inactive = score below 0.9.

Molecular target: human Protein Tyrosine Phosphatase Receptor Type M (PTPRM), PTPRM (gene 5797) (UniProt P28827)
Assay: NVS_ENZ_hPTPRM: NovaScreen (NVS) Enzymatic Assay for human Protein Tyrosine Phosphatase Receptor Type M (PTPRM) (AID 2283215)
Outline: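 Read-out is fluorescence after electrophoretic separation of substrate and product, taken 1.33 h post-dosing with recombinant enzyme. Compounds screened at 25 uM in duplicate, then concentration series for actives; activity as signal loss relative to DMSO.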

human Protein Tyrosine Phosphatase Receptor Type M (PTPRM), PTPRM (gene 5797), sequence (P28827 whole entry, looked up): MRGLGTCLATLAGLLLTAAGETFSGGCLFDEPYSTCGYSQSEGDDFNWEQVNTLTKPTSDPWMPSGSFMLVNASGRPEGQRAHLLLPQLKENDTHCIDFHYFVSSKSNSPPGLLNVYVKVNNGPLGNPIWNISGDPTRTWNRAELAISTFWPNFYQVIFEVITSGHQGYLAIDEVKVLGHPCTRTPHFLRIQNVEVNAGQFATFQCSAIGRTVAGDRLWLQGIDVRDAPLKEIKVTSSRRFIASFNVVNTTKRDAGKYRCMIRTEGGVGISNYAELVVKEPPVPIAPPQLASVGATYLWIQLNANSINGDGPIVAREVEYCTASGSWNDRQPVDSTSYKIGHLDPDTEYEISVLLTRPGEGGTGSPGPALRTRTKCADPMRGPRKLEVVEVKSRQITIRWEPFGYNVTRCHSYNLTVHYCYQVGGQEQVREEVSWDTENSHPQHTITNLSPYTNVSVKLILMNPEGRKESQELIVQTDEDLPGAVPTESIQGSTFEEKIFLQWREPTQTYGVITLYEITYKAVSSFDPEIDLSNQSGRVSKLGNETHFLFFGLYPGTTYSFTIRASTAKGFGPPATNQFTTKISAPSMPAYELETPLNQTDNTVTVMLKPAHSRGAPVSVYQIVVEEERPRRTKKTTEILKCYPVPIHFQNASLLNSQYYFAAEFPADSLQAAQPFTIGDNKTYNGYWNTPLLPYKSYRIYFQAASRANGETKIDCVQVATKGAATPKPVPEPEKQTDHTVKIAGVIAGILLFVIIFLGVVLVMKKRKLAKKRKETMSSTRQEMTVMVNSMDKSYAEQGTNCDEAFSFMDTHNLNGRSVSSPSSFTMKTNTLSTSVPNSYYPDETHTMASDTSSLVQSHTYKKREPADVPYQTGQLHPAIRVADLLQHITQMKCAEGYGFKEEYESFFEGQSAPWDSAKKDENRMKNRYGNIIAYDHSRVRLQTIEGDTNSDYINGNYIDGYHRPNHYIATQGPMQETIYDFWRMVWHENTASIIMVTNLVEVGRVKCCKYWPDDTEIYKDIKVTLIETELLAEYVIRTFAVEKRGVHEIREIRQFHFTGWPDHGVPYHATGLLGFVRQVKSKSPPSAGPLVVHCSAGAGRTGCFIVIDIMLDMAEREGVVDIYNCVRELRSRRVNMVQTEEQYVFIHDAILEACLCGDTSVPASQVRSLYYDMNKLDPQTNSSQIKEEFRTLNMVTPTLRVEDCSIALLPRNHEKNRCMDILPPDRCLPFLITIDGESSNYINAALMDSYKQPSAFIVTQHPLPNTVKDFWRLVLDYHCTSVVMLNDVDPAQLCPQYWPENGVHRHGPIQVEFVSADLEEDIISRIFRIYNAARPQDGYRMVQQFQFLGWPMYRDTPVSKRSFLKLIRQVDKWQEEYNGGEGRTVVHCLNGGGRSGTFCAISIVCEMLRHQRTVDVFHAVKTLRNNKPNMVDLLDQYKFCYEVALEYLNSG

Question: Which outcome does the source give for `COc1ccc(OC(F)(F)F)cc1CN[C@H]1CCCN[C@H]1c1ccccc1` here?
Answer: inactive

Question: Which outcome does the source give for `O=C1NC(=O)C(c2ccccc2)(c2ccccc2)N1` here?
Answer: inactive

Question: `CCCCOC(=O)CCCCC(=O)OCCCC` was tested. Which outcome did it give?
Answer: inactive

Molecular target: human Sirtuin 2 (SIRT2), SIRT2 (gene 22933) (UniProt Q8IXJ6)
Sequence (Q8IXJ6 whole entry, looked up): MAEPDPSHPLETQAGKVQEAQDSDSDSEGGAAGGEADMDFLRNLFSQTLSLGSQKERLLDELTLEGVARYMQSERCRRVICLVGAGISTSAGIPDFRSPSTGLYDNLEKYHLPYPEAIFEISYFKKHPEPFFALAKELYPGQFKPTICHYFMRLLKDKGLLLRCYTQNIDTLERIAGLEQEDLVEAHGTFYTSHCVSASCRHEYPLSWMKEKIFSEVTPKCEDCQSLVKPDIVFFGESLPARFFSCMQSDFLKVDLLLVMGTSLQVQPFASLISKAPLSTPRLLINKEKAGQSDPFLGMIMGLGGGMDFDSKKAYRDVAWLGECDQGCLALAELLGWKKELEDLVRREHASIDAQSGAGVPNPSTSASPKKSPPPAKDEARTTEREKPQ
Assay: NVS_ENZ_hSIRT2: NovaScreen (NVS) Enzymatic Assay for human Sirtuin 2 (SIRT2) (AID 2283217)
Outline: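 Single-point duplicate screen at 25 uM, then concentration-response (max 50 uM) for chemicals passing threshold. Enzyme activity of recombinant human SIRT2 measured after 1 hr by fluorescence with mobility-shift separation of product; DMSO baseline.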

Question: For `C=CCc1ccc(OC)c(OC)c1`, which outcome is on record?
Answer: inactive

Question: Which AC50 does the source give for `CN(C)C(=O)NC1(c2ccccc2)CCN(CCC[C@]2(c3ccc(Cl)c(Cl)c3)CCCN(C(=O)c3ccccc3)C2)CC1` here?
Answer: 1.69 µM (active)

Question: For `O=C(N[C@@H](c1ccccc1)[C@@H]1CCCCN1)c1cccc(C(F)(F)F)c1Cl`, which outcome is on record?
Answer: inactive

Question: Which AC50 does the source give for `CCN(CC)CCOc1ccc(C(=C(Cl)c2ccccc2)c2ccccc2)cc1` here?
Answer: 21 µM (active)

Question: Which outcome does the source give for `Cc1occc(=O)c1O` here?
Answer: inactive

Molecular target: human Sirtuin 1 (SIRT1), SIRT1 (gene 23411) (UniProt Q96EB6)
Sequence (Q96EB6 whole entry, looked up): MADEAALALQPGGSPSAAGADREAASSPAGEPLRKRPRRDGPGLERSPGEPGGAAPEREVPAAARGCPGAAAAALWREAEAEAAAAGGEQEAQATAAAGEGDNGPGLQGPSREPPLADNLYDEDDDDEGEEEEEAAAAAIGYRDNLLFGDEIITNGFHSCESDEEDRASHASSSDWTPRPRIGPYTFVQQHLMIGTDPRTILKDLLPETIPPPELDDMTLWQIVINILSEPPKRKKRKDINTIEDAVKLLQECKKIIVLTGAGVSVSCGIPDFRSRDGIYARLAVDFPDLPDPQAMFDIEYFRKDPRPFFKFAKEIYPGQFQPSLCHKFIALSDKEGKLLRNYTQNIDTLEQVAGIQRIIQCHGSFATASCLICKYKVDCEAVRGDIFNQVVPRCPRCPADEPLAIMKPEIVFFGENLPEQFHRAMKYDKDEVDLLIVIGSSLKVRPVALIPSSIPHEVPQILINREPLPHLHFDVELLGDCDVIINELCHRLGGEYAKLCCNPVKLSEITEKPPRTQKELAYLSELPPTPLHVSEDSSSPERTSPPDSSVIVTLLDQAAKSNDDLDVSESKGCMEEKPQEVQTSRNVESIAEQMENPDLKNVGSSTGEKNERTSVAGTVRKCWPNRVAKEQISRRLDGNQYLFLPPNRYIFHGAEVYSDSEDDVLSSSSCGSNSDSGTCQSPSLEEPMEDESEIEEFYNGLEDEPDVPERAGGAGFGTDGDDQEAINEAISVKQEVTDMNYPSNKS
Assay: NVS_ENZ_hSIRT1: NovaScreen (NVS) Enzymatic Assay for human Sirtuin 1 (SIRT1) (AID 2283219)
Outline: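 Cell-free recombinant SIRT1 with a fluorescent substrate; substrate and product separated by electrophoretic mobility shift and read by fluorescence intensity, 1 h after dosing. Primary screen at 25 uM in duplicate; hits re-run in concentration-response up to 50 uM, relative to DMSO.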

Question: Which outcome does the source give for `N[C@@H](Cc1c[nH]c2ccccc12)C(=O)O` here?
Answer: inactive

Question: For `CC(C)(O)c1ccc(CNC(=O)c2cccnc2Oc2ccc(F)cc2)cc1`, which outcome is on record?
Answer: inactive

Question: How did the outcome turn out when `O=C(Oc1ccccc1)c1cccc(C(=O)Oc2ccccc2)c1` was run?
Answer: inactive

Question: With `COC(=O)CCC(=O)OC` as the compound, how does the outcome read?
Answer: inactive

Question: How did the outcome turn out when `Cc1cc(SC2=C(O)C[C@@](CCc3ccc(N)cc3)(C(C)C)OC2=O)c(C(C)(C)C)cc1CO` was run?
Answer: inactive

Question: For `CC1=C(C)S(=O)(=O)CCS1(=O)=O`, which outcome is on record?
Answer: inactive

Molecular target: human Sirtuin 3 (SIRT3), SIRT3 (gene 23410) (UniProt Q9NTG7)
Sequence (Q9NTG7 whole entry, looked up): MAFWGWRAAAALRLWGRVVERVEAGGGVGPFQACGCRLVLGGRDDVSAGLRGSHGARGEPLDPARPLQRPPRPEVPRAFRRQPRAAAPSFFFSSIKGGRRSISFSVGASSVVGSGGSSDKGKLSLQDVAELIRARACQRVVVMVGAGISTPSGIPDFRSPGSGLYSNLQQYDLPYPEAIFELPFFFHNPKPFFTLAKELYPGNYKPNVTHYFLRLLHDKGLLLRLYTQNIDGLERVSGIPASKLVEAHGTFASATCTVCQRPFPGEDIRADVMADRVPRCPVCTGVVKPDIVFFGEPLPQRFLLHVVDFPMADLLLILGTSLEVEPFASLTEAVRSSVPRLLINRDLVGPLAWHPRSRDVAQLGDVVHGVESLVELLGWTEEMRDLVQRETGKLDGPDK
Assay: NVS_ENZ_hSIRT3: NovaScreen (NVS) Enzymatic Assay for human Sirtuin 3 (SIRT3) (AID 2283222)
Protocol: NVS_ENZ_hSIRT3 is a biochemical, single-readout assay that uses extracted gene-proteins in a cell-free assay. Measurements were taken 1 hour after chemical dosing in a 384-well plate.NVS_ENZ_hSIRT3 is one of one assay component(s) measured or calculated from the NVS_ENZ_hSIRT3 assay. It is designed to make measurements of enzyme activity, a form of enzyme reporter, as detected with fluorescence intensity signals by Fluorescence and electrophoretic mobility shift technology.Data from the assay component NVS_ENZ_hSIRT3 was analyzed into 1 assay endpoint. This assay endpoint, NVS_ENZ_hSIRT3, was analyzed in the positive analysis fitting direction relative to DMSO as the negative control and baseline of activity. Using a type of enzyme reporter, loss-of-signal activity can be used to understand changes in the enzymatic activity as they relate to the gene SIRT3. Furthermore, this assay endpoint can be referred to as a primary readout, because this assay has produced multiple assay endpoints where this one serves a enzymatic activity function. To generalize the intended target to other relatable targets, this assay endpoint is annotated to the hydrolase intended target family, where the subfamily is protein deacetylase.
Binding assays used specific radioligands (tritiated, iodinated) with non-radioactive competitive displacement ligands in agonist or antagonist protocols (as indicated) and various reference compounds and inhibitors to titrate specific binding to receptors and transporters. Most enzyme assays (CYPs, kinases, phosphatases, proteases, HDACs) used recombinant protein and specific substrates (fluorescence mostly, some colorimetric and radioactive) and inhibitors, followed by a biochemical separation of substrate and product. All assays for the biochemical HTS were initially run in duplicate at a single concentration (10 uM for CYP450 assays and 25 uM for all others). Assay-chemical combinations meeting a pre-defined threshold (e.g., 30% inhibition and other criteria defined below) were then run in singleton concentration-response format with maximum concentration of 20 uM for CYPs and 50 uM for all others. Each assay was run with positive and negative controls, and concurrent controls on every plate. The follow-up (secondary) screen tested active chemical-pairs in concentration series, as well as a few additional assays not tested in the primary screen, some selected negative inactives, and several cases re-run in the concentration series for confirmatory purposes.

Question: `CC(C)OC(=O)C(C)(C)Oc1ccc(C(=O)c2ccc(Cl)cc2)cc1` was tested. Which AC50 did it give?
Answer: 8.69 µM (active)

Question: `O=C1NC(=O)C(c2ccccc2)(c2ccccc2)N1` was tested. Which outcome did it give?
Answer: inactive

Question: Which outcome does the source give for `COC(=O)CCC(=O)OC` here?
Answer: inactive

Question: `O=C(N[C@@H](c1ccccc1)[C@@H]1CCCCN1)c1cccc(C(F)(F)F)c1Cl` was tested. Which outcome did it give?
Answer: inactive

Question: With `CCN(CC)CCOc1ccc(C(=C(Cl)c2ccccc2)c2ccccc2)cc1` as the compound, how does the outcome read?
Answer: inactive

Molecular target: human SRC Proto-Oncogene, Non-receptor Tyrosine Kinase (SRC), SRC (gene 6714) (UniProt P12931)
Sequence (P12931 whole entry, looked up): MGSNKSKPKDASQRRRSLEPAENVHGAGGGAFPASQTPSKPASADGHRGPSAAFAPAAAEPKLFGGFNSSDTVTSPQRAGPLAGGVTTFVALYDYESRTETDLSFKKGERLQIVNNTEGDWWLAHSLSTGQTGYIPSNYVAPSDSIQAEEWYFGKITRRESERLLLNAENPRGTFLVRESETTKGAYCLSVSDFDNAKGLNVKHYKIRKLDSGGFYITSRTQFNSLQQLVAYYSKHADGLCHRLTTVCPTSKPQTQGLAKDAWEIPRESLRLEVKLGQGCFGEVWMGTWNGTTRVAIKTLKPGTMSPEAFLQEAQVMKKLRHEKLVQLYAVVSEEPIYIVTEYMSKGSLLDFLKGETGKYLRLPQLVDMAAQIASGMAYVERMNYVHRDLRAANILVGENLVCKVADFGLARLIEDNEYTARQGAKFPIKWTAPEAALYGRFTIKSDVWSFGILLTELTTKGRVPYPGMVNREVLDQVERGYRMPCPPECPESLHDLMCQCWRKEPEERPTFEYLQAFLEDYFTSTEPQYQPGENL
Assay: NVS_ENZ_hSRC: NovaScreen (NVS) Enzymatic Assay for human SRC Proto-Oncogene, Non-receptor Tyrosine Kinase (SRC) (AID 2283223)
Outline: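 Compounds passing 30% inhibition at 25 uM (duplicate) were titrated to a top concentration of 50 uM. Enzyme activity read by fluorescence with mobility-shift substrate/product separation after 1 h; DMSO baseline.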

Question: With `CCCCc1nc2cccnc2n1Cc1ccc(-c2ccccc2-c2nnn[nH]2)cc1` as the compound, how does the outcome read?
Answer: inactive

Question: Which outcome does the source give for `CC(=O)O` here?
Answer: inactive

Question: Which AC50 does the source give for `CCCCCCCCCCCCCCOS(=O)(=O)O` here?
Answer: 37.1 µM (active)
